25 molecules from PubChem BioAssay (Tox21) can be followed below.

Where “and” joins values, the source holds several entries; their conditions need not be identical. Equal entries are not always repeated. Records with an inconclusive call do not appear. A call without a number means that no potency is given here. The source holds several records for some structures; these can differ, active in one and inactive in another. Calls of active or inactive are those of the source. Calls come from the whole dose curve; as a rule, active = well fitted cell-killing curve with a large enough effect in the repeat runs; inconclusive = weak or mixed curves, or effect the other way; inactive = flat fitted curve, though single readings scatter.
Potency is the fitted concentration of half-maximal effect.

The test can be described thus: qHTS assay to identify small molecule agonists of the TGF-beta/Smad signaling pathway - cell viability counter screen (AID 1346829). Note: nearly all actives have a fitted effect of over 45% in size. Particulars: SBE-bla HEK293T viability, CellTiter-Glo luminescence, 5 h; series mostly up to 76.8 µM. In a few lines: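 Same-well cytotoxicity: CellTiter-Glo added after the 2 hr room-temperature beta-lactamase substrate step, luminescence measured 30 min later; cells had 5 hr of compound at 37 C.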
(Quantitative high-throughput screening tests each substance at several concentrations.)
As to `ClCC(Cl)CCl`, the Potency entry was “inactive”. To `N#Cc1nn(-c2c(Cl)cc(C(F)(F)F)cc2Cl)c(N)c1S(=O)C(F)(F)F` (stereo not given) belongs “inactive”; to `CC[n+]1c(-c2ccccc2)c2cc(N)ccc2c2ccc(N)cc21`, “inactive”; to `O=[N+]([O-])c1ccc(Cl)c([N+](=O)[O-])c1`, 24.5 µM (active). With `CCCCSP(=O)(SCCCC)SCCCC` the entry was “inactive”; with `O=[N+]([O-])c1ccc(Nc2ccccc2)cc1`, “inactive”; with `C[N+](C)(C)CC(=O)[O-]`, “inactive”.

In the case of `CCCCOCCOC(C)=O`, the Potency entry was “inactive”.

As to `CC(C)(O)C#N`, the Potency entry was “inactive”. For `c1ccc(C2CO2)cc1` (stereo not given), the Potency result was “inactive”. Turning to `O=C(O)CF`, the Potency entry is “inactive”. To `CC1(C)Cc2cccc(O)c2O1` belongs “inactive”; to `NC(=O)CN1CCCC1=O`, “inactive”; to `Clc1cccc(C(Cl)(Cl)Cl)n1`, “inactive”. With `Clc1cccc(Cl)c1` the entry was “inactive”; with `COP(=S)(OC)SCn1nnc2ccccc2c1=O`, “inactive”.

On to `Clc1ccc(C(Cl)(Cl)Cl)cc1`, for which the Potency result is “inactive”.

With `CC1CC(=O)O1` (stereo not given), the Potency result was “inactive”. With `O=S(=O)(O)C(F)(F)C(F)(F)C(F)(F)C(F)(F)C(F)(F)C(F)(F)C(F)(F)C(F)(F)F` the entry was “inactive”.

For `COc1ccc(O)c(C(C)(C)C)c1`, the Potency result is “inactive”.

Turning to `CCCCCCCC[N+](C)(CCCCCCCC)CCCCCCCC`, the Potency is 49 µM (active).

Take `Nc1ccc2ccccc2c1`: the Potency entry is “inactive”.

`COP(=O)(NC(C)=O)SC` (stereo not given): the Potency result is “inactive”. Turning to `CCOP(=O)(O)OCC` (tested in a mixture with another compound), the Potency result was “inactive and 54.5 µM (active)”. With `CCC[CH2][Sn]([Cl])([Cl])[CH2]CCC` the figure was 7.01 µM (active) and 15.5 µM (active).
